High-throughput results as filed in PubChem BioAssay.
NLRP3 yeast inh: inhibitors of NALP3 inflammasome in yeast; Yeast reconstituted NLRP3/ASC/caspase-1, beta-gal luminescence, 24 h; AID 2825; 330,000 compounds, 0.39% hits; inhibition, % at 10 µM;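 active = inhibition of 50% or more; inactive = inhibition below 50%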;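 note: plate controls were induced DMSO wells for no effect and uninduced yeast grown without galactose for full effect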
SKKanGAS inh: blocks kanamycin growth of S. pyogenes SKKanGAS strain; BacTiter-Glo, 6 h; inhibition, % at 7.5 µM; 300,000 compounds, 1.3% hits; AID 1662;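 active = mean replicate score, as percent of positive control median, at least 50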;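 note: strain carries kanamycin resistance gene driven by streptokinase promoter and grows in 40 µg/ml kanamycin; loss of luminescence reflects streptokinase promoter inhibition or plain growth inhibition; 0% = median of DMSO wells and 100% = positive control at its reference dose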
TIM10 inh: TIM10 yeast growth inhibition; 330,000 compounds, 1.4% hits; S. cerevisiae TIM10 strain growth, BacTiter-Glo luminescence, 24 h; inhibition, % at 10 µM;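 active = inhibition of 40% or more at the single tested concentration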;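 note: wild-type TIM10 isogenic control strain grown at permissive 25 °C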
tim23-1 inh: growth inhibitors of tim23-1 mutant yeast. S. cerevisiae tim23-1 growth, BacTiter-Glo luminescence, 24 h. inhibition, % at 20 µM. 330,000 compounds, 1.3% hits. AID 463212;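 active = growth inhibition of the mutant yeast at or above 50%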;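 note: temperature-sensitive mutant grown at 25 °C; plate controls were DMSO-treated mutant yeast for no effect and medium wells lacking yeast for full effect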
tim10-1 inh: growth inhibitors of tim10-1 mutant yeast. S. cerevisiae tim10-1 ts strain growth, BacTiter-Glo, 24 h. inhibition, % at 20 µM. AID 463190. 330,000 compounds, 2.2% hits;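 active = inhibition of at least 40%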;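 note: mutant grown at 25 °C; 0% = DMSO wells with yeast and 100% = wells holding no yeast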
tim10-1 confirm: tim10-1 yeast growth inhibition, confirmed; shares compounds with tim10-1 inh; S. cerevisiae tim10-1 ts strain growth, BacTiter-Glo, 24 h; inhibition, % at 20 µM; 7,400 compounds, 56% hits;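 active = inhibition of yeast growth at or above a set limit in either of two repeat tests at 20 µM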;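 note: tim10-1 mutant grown at permissive 25 °C to find synthetic lethal compounds; 0% = DMSO yeast wells and 100% = medium wells without yeast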
tim10 confirm: confirmation of TIM10 yeast growth inhibitors; shares compounds with TIM10 inh; S. cerevisiae tim10 strain growth, BacTiter-Glo luminescence, 24 h; inhibition, % at 10 µM; 4,600 compounds, 63% hits; AID 463215;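 active = inhibition of yeast growth at or above a set limit in either of two replicates at 10 µM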;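 note: this counterscreen used the strain with wild-type TIM10; 0% = yeast with DMSO and 100% = medium wells lacking yeast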
tim23-1 conf: confirmation of tim23-1 mutant yeast growth inhibitors | 4,400 compounds, 83% hits | inhibition, % at 20 µM | shares compounds with tim23-1 inh | S. cerevisiae tim23-1 growth, BacTiter-Glo luminescence, 24 h;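 active = inhibition above about 39% in either of two replicate wells at 20 µM, limit read from the data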;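 note: temperature-sensitive tim23-1 mutant grown at 25 °C; 0% = DMSO wells with yeast and 100% = medium wells without yeast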
The depositor's hits bear a star; / = no result given. Hits are enriched below; roughly 4.6% of the tested compounds scored in any of these assays.

SMILES | NLRP3 yeast inh | SKKanGAS inh | TIM10 inh | tim23-1 inh | tim10-1 inh | tim10-1 confirm | tim10 confirm | tim23-1 conf
c1ccc(CNc2nc(-c3cccs3)nc3ccccc23)cc1 | / | 9 | / | / | / | / | / | /
N/C(=N\OC(=O)c1ccco1)c1ccc(Br)cc1 | 5 | 2 | 56* | 62* | 58* | 54* | 51* | 76*
O=C(CCNC(=O)c1ccccc1Cl)Nc1nc(-c2ccc(F)cc2)cs1 | 11 | 6 | 15 | 32 | 13 | / | / | /
Oc1c(Br)cc(Br)cc1C=Nc1ccc2[nH]ncc2c1 | 30 | 2 | 4 | 86* | 46* | 56* | / | 79*
CCOc1cccc(CNc2ccc(O)cc2)c1OCc1ccc(Cl)cc1Cl | 5 | 4 | 33 | 62* | 42* | 35* | / | 54*
CC1=NOC(=O)/C1=C/c1ccc(-c2ccc(Cl)cc2)o1 | 15 | / | 65* | 65* | 44* | 8 | 69* | -90
COc1cc(OC)c(C(=O)/C=C/c2ccccc2)c(O)c1O | 11 | 2 | 39 | 58* | 51* | 32* | / | 63*
Cc1c(NC(=O)c2ccc([N+](=O)[O-])o2)cccc1-c1nc2ncccc2o1 | 13 | 28 | 47* | 53* | 49* | 48* | 53* | 64*
CCn1c(=O)c(C(=O)NCCCc2ccccc2)c(O)c2ccccc21 | 15 | 5 | -15 | 0 | -36 | / | / | /
COc1cc(/C=C(\C#N)C(=O)NC2CCCCC2C)ccc1OS(=O)(=O)c1ccc(C)cc1 (configuration not stated) | 19 | 3 | 34 | 36 | 36 | / | / | /
COc1ccc(C(=O)/C=C2/C(=O)Nc3ccccc32)cc1 | 38 | 2 | 91* | 88* | 84* | 88* | 80* | 85*
Clc1ccc(CSc2nncn2-c2ccc3c(c2)OCCO3)cc1 | 28 | 17 | 22 | 52* | 41* | 33* | / | 47*
Oc1c(Br)cc(Br)cc1C=Nc1cccnc1 | 24 | 39 | 67* | 79* | 57* | 42* | 48* | 90*
CC1=NOC(=O)/C1=C\c1ccc(-c2cc(Cl)ccc2Cl)o1 | 1 | 8 | 14 | 79* | 51* | 14 | / | 68*
CC(=O)Nc1ccc(SCCN2CC[C@@H](C(C)(C)C)CCC2=O)cc1 | 6 | / | 11 | 39 | 20 | / | / | /
CCCN(CC1CC1)C(=S)NC(=O)c1cc(Br)ccc1Cl | 20 | / | 52* | 57* | 60* | 37* | 51* | 52*
Cc1c(C2(O)CCCCC2)[nH]c2cc(C(F)(F)F)ccc12 | 31 | / | 25 | 56* | 42* | 22 | / | 64*
C[C@H](NC(=O)c1ccc(C(C)(C)C)cc1)C(=O)N1CCOCC1 | 2 | / | 9 | -2 | -7 | / | / | /
Cc1ccc2occ(C(=O)c3ccco3)c(=O)c2c1 | 8 | 2 | 49* | 71* | 42* | 23 | 29 | 51*
CC(c1nnc(SCC(=O)c2c(N)n(C3CC3)c(=O)[nH]c2=O)n1-c1ccc(F)cc1)N(C)C (configuration not stated) | 13 | / | 11 | 4 | 6 | / | / | /
O=C(Nc1ccc(OC(F)F)c(Cl)c1)c1cccc(OC(F)F)c1 | -36 | -1 | 63* | 71* | 71* | 63* | 59* | 76*
Cc1ccccc1/C=C1\C(=O)Nc2ccc(F)cc21 | 33 | -1 | 26 | 53* | 44* | 38* | / | 61*
Cc1ccc(NC(=O)CN(C)C(=O)COc2ccccc2-c2ccccc2)cc1 | 23 | / | 1 | 32 | 3 | / | / | /
O=C(Nc1cccc(C(F)(F)F)c1)C(SCCO)c1ccccc1 (configuration not stated) | 5 | 7 | 12 | 20 | 14 | / | / | /
CCOCCCNC(=O)/C(C#N)=C/c1ccc(Cl)c([N+](=O)[O-])c1 | -3 | -2 | 66* | 86* | 47* | 73* | 82* | 88*
SMILES | NLRP3 yeast inh | SKKanGAS inh | TIM10 inh | tim23-1 inh | tim10-1 inh | tim10-1 confirm | tim10 confirm | tim23-1 conf
O=C(OC1CCCCC1)c1ccc(NC(=O)c2ccco2)cc1 | 11 | 0 | 23 | 54* | 44* | 30 | / | 70*
O=C1c2ccccc2C(=O)N1n1cccc1 | -5 | 0 | -7 | 3 | 2 | / | / | /
Cc1cccc(OCCN2CSC(=S)N(C)C2)c1 | 49 | 0 | 26 | 59* | 42* | 14 | / | 76*
CCOc1ccc(Nc2nc(N)c3ccccc3n2)cc1 | 39 | 60* | 46* | 57* | 62* | 65* | 50* | 65*
Cc1cc(C(F)(F)F)nn1CC(=O)NNC(=S)Nc1ccc(Cl)cc1 | 15 | -2 | -1 | 0 | 25 | / | / | /
Cc1c(-c2nc3ccccc3[nH]2)cnn1C | 17 | / | 3 | 0 | -41 | / | / | /
O=c1nc2s/c(=C\c3ccco3)c(=O)n2nc1Cc1ccc(F)cc1 | 11 | 8 | 78* | 53* | 71* | 76* | 80* | -8
O=C(O)c1ccc(NC(=O)c2ccccc2NC(=O)c2ccccc2Br)cc1 | 13 | 0 | -9 | -4 | -1 | / | / | /
N/C(=N\OC(=O)c1ccc(Cl)cc1Cl)c1ccccn1 | 8 | 8 | 72* | 76* | 41* | 25 | 75* | 70*
Nc1ccccc1C#Cc1ccc2[nH]ccc2c1 | 25 | 4 | 25 | 63* | 44* | 7 | / | 53*
Oc1ccccc1-n1nc2ccc3nonc3c2n1 | 7 | -3 | 28 | 4 | 25 | / | / | /
O=c1c2cnn(-c3ccccc3)c2nc(-c2ccco2)n1-c1ccccc1 | 29 | / | 29 | 48 | 28 | / | / | /
CCCN1CCN(CC(=O)Nc2nnc(CC)s2)CC1 | 11 | -2 | 3 | -6 | -7 | / | / | /
CC(=O)Oc1c(-c2ccc(Br)o2)oc2ccccc2c1=O | 34 | 86* | 73* | 65* | 53* | 60* | 78* | 86*
CCOC(=O)c1c(C)oc2c1c(C=NCCO)c(O)c1ccccc12 | / | 28 | / | / | / | / | / | /
